Laboratory results reported in PubChem BioAssay AID1240 (Sanford-Burnham Center for Chemical Genomics, 2008).
Values joined by “and” are separate entries in the source; they are usually repeats but may differ in a detail not shown here. Equal entries are not always repeated. Out of some 50,000 compounds screened, about 800 (1.6%) showed an effect of 50% or more. The sample as a whole holds a higher share of strong results than the screen did.

Biological target: Bcl-2-like protein 10 (Homo sapiens) (UniProt Q9HD36)
Assay: Phenotype converters, Bcl-B/TR3 peptide binding displacement, primary biochemical FP (AID 1240);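 further: 0% = Bcl-B with tracer peptide and DMSO and 100% = tracer peptide lacking Bcl-B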
Settings: GST-Bcl-B / FITC-TR3 peptide fluorescence polarization; stronger effect = higher value; compound at 3.75 mg/L

Chain of Bcl-2-like protein 10 (Homo sapiens) (Q9HD36 whole entry, looked up): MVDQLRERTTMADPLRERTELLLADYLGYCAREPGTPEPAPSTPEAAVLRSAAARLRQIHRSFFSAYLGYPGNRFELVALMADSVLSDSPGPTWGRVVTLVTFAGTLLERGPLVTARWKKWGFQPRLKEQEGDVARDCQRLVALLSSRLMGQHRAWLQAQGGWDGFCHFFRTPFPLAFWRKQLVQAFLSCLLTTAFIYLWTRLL

**Q.** With `O=c1[nH]c(=O)n(Cc2ccccc2)c(O)c1C=C1C=Nc2ccccc21` as the compound, how does the displacement read?
**A.** 8.6%

**Q.** With `COC(=O)C(=O)/C(=C\c1ccc(-c2ccccc2[N+](=O)[O-])o1)C(=O)c1ccccc1` as the compound, how does the displacement read?
**A.** 56.7%

**Q.** With `O=Cc1cn(Cc2cccc3ccccc23)c2ccccc12` as the compound, how does the displacement read?
**A.** -2.4%

**Q.** With `COC(=O)C1C2C(=O)N(c3ccc([N+](=O)[O-])cc3)C(=O)C12c1ccc(C)cc1` (centres undefined) as the compound, how does the displacement read?
**A.** -32.2%

**Q.** `CCOC(=O)c1ccc2c(c1)n(Cc1ccccc1)c(C)[n+]2CC` was tested. Which displacement did it give?
**A.** -14.9%

**Q.** For `C=CCOc1ccc(/C=C2\C(=O)NC(=O)N(CC=C)C2=O)cc1OC`, which displacement is on record?
**A.** 10.9%

**Q.** With `O=C1NC(=O)C(=Cc2ccc(-c3cc([N+](=O)[O-])ccc3O)o2)C(=O)N1` as the compound, how does the displacement read?
**A.** 109%

**Q.** How did the displacement turn out when `Cc1ccccc1-n1c(=S)[nH]c2ccccc2c1=O` was run?
**A.** -11% and -8.7%

**Q.** For `COc1ccc(C=C2C(=O)NC(=O)NC2=O)cc1OCc1ccc(Cl)cc1Cl`, which displacement is on record?
**A.** 150%

**Q.** `CN1C(=O)C(=Cc2ccc(-c3cc(C(=O)O)ccc3Cl)o2)C(=O)N(C)C1=O` was tested. Which displacement did it give?
**A.** -2.5%

**Q.** How did the displacement turn out when `O=C(Cn1c[n+]([N-][N+](=O)[O-])cn1)Nc1ccc([N+](=O)[O-])cc1` was run?
**A.** 16.4%

**Q.** With `Cc1cc(/C=C2\C(=O)NC(=O)N(c3cccc(Br)c3)C2=O)c(C)n1C` as the compound, how does the displacement read?
**A.** 126%

**Q.** With `C=CCN1C(=O)NC(=O)/C(=C/c2ccc(-c3cc([N+](=O)[O-])ccc3Cl)o2)C1=O` as the compound, how does the displacement read?
**A.** 84.3%

**Q.** `CN1C(=O)C(=Cc2cccc(OCCOc3ccc([N+](=O)[O-])cc3)c2)C(=O)N(C)C1=O` was tested. Which displacement did it give?
**A.** 6.4%

**Q.** `Cc1cc(Cl)ccc1OCC(=O)N1CCN(C)CC1` was tested. Which displacement did it give?
**A.** -6.7%

**Q.** With `CCOc1cc(C)cc2oc(=O)c3c(c12)CCC3` as the compound, how does the displacement read?
**A.** -1.5%

**Q.** Which displacement does the source give for `Cc1ccc(/C=C2/C(=O)NC(=O)N(c3ccc(Cl)cc3)C2=O)o1` here?
**A.** 36.2%

**Q.** For `CN1C(=O)NC(=O)/C(=C/c2ccc(-c3ccc([N+](=O)[O-])cc3)o2)C1=O`, which displacement is on record?
**A.** 3.6%

**Q.** With `COc1ccc(C=C2C(=O)NC(=S)NC2=O)cc1OCc1ccccc1Cl` as the compound, how does the displacement read?
**A.** 8.2%

**Q.** Which displacement does the source give for `O=C1NC(=S)NC(=O)C1=Cc1cccc(OS(=O)(=O)c2ccc3ccccc3c2)c1` here?
**A.** 3.4%

**Q.** `Cc1nc2ccccc2c(=O)n1-c1ccc([N+](=O)[O-])cc1` was tested. Which displacement did it give?
**A.** 11.9%

**Q.** How did the displacement turn out when `C(=NCCCN1CCOCC1)c1c[nH]c2ccccc12` was run?
**A.** 2.6%

**Q.** `COc1cccc(-n2c(/C=C/c3ccc(O)c(O)c3)nc3ccccc3c2=O)c1` was tested. Which displacement did it give?
**A.** 27.7%

**Q.** For `CC1(C)C(C(=O)Nc2cccc3ccccc23)C1(C)C`, which displacement is on record?
**A.** 3.9%

**Q.** How did the displacement turn out when `COc1ccc(OC)c(N2C(=O)CC(=O)NC2=O)c1` was run?
**A.** -5.1%

**Q.** `O=C(O)Cn1cc(/C=C2\C(=O)NC(=O)N(c3ccc(Cl)cc3)C2=O)c2ccccc21` was tested. Which displacement did it give?
**A.** -16.9%

**Q.** How did the displacement turn out when `CCn1cc(C=C2C(=O)NC(=O)NC2=O)c2ccccc21` was run?
**A.** 12.6%

**Q.** With `Cc1cc(/C=C2\C(=O)NC(=O)N(C)C2=O)c(C)n1-c1ccc2c(c1)OCO2` as the compound, how does the displacement read?
**A.** 107%

**Q.** How did the displacement turn out when `O=C1NC(=O)C(=Cc2ccc3c(c2)OCO3)C(=O)N1` was run?
**A.** 0.3%

**Q.** Which displacement does the source give for `Nc1ccc(Br)cc1C(=O)c1ccc(Cl)cc1Cl` here?
**A.** 10%

**Q.** `COc1ccc(CN2CCN(Cc3cc(Br)ccc3O)CC2)cc1` was tested. Which displacement did it give?
**A.** 13.1%

**Q.** For `O=c1c2ccccc2nc(-c2cccs2)n1-c1ccccn1`, which displacement is on record?
**A.** 19.3%

**Q.** With `O=Cc1cn(Cc2ccc(Br)cc2)c2ccccc12` as the compound, how does the displacement read?
**A.** 0.2%

**Q.** `COC(=O)COc1ccc(/C=C2\C(=O)NC(=S)N(c3ccc(C)cc3)C2=O)cc1OC` was tested. Which displacement did it give?
**A.** -13.5%

**Q.** How did the displacement turn out when `COc1ccccc1-n1c(/C=C/c2ccco2)nc2ccccc2c1=O` was run?
**A.** -36%

**Q.** Which displacement does the source give for `O=c1oc2ccccc2c2c1C(c1ccc(Cl)cc1)c1c(c3ccccc3oc1=O)O2` here?
**A.** 10.3%

**Q.** How did the displacement turn out when `O=C(CNS(=O)(=O)c1ccccc1)Nc1ccc(Br)cc1C(=O)c1ccccc1` was run?
**A.** 12%

**Q.** Which displacement does the source give for `CCc1ccc(/C=C2/C(=O)NC(=O)N(c3ccc(OC)cc3)C2=O)cc1` here?
**A.** -18.1%

**Q.** For `CN=C(C)c1c(O)n(C)c(=S)n(C)c1=O`, which displacement is on record?
**A.** 8.8%

**Q.** For `CSc1nc2ccccc2c(=O)n1-c1cccc(C)c1`, which displacement is on record?
**A.** -6.2%

**Q.** Which displacement does the source give for `Cc1ccc(NC(=O)C2C(C)(C)C2(C)C)cc1C` here?
**A.** 6.9%

**Q.** Which displacement does the source give for `O=[N+]([O-])c1ccc(CCNC2CCCCC2)cc1` here?
**A.** 3.9%

**Q.** `Cc1ccc(-n2c(/C=C/c3ccc(O)c(O)c3)nc3ccccc3c2=O)cc1` was tested. Which displacement did it give?
**A.** 54.7%

**Q.** For `Cc1cc(-c2ccc(C=C3C(=O)NC(=O)NC3=O)o2)ccc1[N+](=O)[O-]`, which displacement is on record?
**A.** 13.1%

**Q.** How did the displacement turn out when `COc1ccc(OCC(=O)Nc2ccc(Br)cc2C(=O)c2ccccc2)cc1` was run?
**A.** -8.4%

**Q.** Which displacement does the source give for `Cc1ccc(N2C(=O)NC(=O)/C(=C\c3ccccc3OCc3ccc(C(=O)O)cc3)C2=O)cc1` here?
**A.** -9.2%

**Q.** Which displacement does the source give for `COc1cccc(N2C(=O)CC(=O)NC2=O)c1` here?
**A.** -8.2%

**Q.** `Cc1cc(C=C2C(=O)NC(=S)NC2=O)c(C)n1C` was tested. Which displacement did it give?
**A.** 6.6%

**Q.** With `O=C1NC(=O)N(c2cccc(Br)c2)C(=O)/C1=C/c1ccco1` as the compound, how does the displacement read?
**A.** 5.2%

**Q.** For `Cc1cc(C=C2C(=O)NC(=S)NC2=O)c(C)n1-c1ccccc1`, which displacement is on record?
**A.** 104%

**Q.** How did the displacement turn out when `O=C(Nc1ccc(Br)cc1C(=O)c1ccccc1)c1ccc(F)cc1` was run?
**A.** 8.4%

**Q.** With `O=C(ON1CC1(C(F)(F)F)C(F)(F)F)c1ccccc1` (centres undefined) as the compound, how does the displacement read?
**A.** 3.2%

**Q.** For `O/N=C1/C(=C/c2ccccc2)N2CCC1CC2`, which displacement is on record?
**A.** 10.6%

**Q.** How did the displacement turn out when `CN1C(=O)NC(=O)/C(=C\c2ccc(C(=O)O)cc2)C1=O` was run?
**A.** 1.8%

**Q.** Which displacement does the source give for `COC(=O)N1[C@H](c2ccccc2)[C@@H]1c1ccccc1` here?
**A.** 11.9%

**Q.** Which displacement does the source give for `CN1C(=O)NC(=O)/C(=C/c2ccc(-c3ccccc3[N+](=O)[O-])o2)C1=O` here?
**A.** 35.6%

**Q.** For `O=C(Nc1ccc(Cl)c(-c2nc3ncccc3o2)c1)c1cccc(OCc2ccccc2)c1`, which displacement is on record?
**A.** -2.6%

**Q.** For `Cc1cc(C)cc(N2C(=O)NC(=O)/C(=C\C=C\c3ccccc3)C2=O)c1`, which displacement is on record?
**A.** 42.9%

**Q.** `COc1ccc(N2C(=O)NC(=O)/C(=C/c3ccc(-c4cccc(Cl)c4)o3)C2=O)cc1` was tested. Which displacement did it give?
**A.** 69%

**Q.** Which displacement does the source give for `CC(C)CCn1c(=O)c(C(=O)Nc2ccc(I)cc2)c(O)c2ccccc21` here?
**A.** 7.1%

**Q.** For `Cc1cc(C)cc(N2C(=O)NC(=O)/C(=C\c3cc(C)n(C)c3C)C2=O)c1`, which displacement is on record?
**A.** 90.5%

**Q.** `CCOc1ccc(N2C(=O)NC(=O)/C(=C\c3ccc(C)o3)C2=O)cc1` was tested. Which displacement did it give?
**A.** 11.6%

**Q.** `COc1ccc(Br)cc1CN1CCN(C(=O)COc2ccccc2)CC1` was tested. Which displacement did it give?
**A.** 2.5%

**Q.** How did the displacement turn out when `COc1ccccc1-n1c(/C=C/c2ccc(O)c(O)c2)nc2ccccc2c1=O` was run?
**A.** -24.6%

**Q.** How did the displacement turn out when `O=[N+]([O-])/C=C/c1ccccc1OCc1ccc(Cl)cc1Cl` was run?
**A.** 4.5%

**Q.** How did the displacement turn out when `O=c1[nH]c2ccccc2c(=O)n1-c1ccccc1` was run?
**A.** -12.7%

**Q.** Which displacement does the source give for `CN1C(=O)NC(=O)/C(=C/c2ccc(-c3cccc([N+](=O)[O-])c3)o2)C1=O` here?
**A.** -20.5%

**Q.** How did the displacement turn out when `O=C1NC(=O)N(c2ccccc2Cl)C(=O)C1=Cc1ccccc1` was run?
**A.** 12.8%

**Q.** Which displacement does the source give for `Cc1cc([N+](=O)[O-])c(C)cc1-c1ccc(C=C2C(=O)NC(=O)NC2=O)o1` here?
**A.** 8.4%

**Q.** With `Cc1cc([N+](=O)[O-])ccc1-c1ccc(/C=C2/C(=O)NC(=O)N(C)C2=O)o1` as the compound, how does the displacement read?
**A.** 11.4%

**Q.** How did the displacement turn out when `O=C1NC(=O)N(Cc2ccccc2)C(=O)/C1=C\C=C\c1ccco1` was run?
**A.** 11.3%

**Q.** How did the displacement turn out when `O=C1NC(=S)NC(=O)C1=Cc1ccc(-c2ccc([N+](=O)[O-])cc2Br)o1` was run?
**A.** 29%

**Q.** For `COc1cc(C=C2C(=O)N(C)C(=O)N(C)C2=O)ccc1OCCOc1ccccc1`, which displacement is on record?
**A.** 54.3%

**Q.** How did the displacement turn out when `Cc1ccccc1-n1c(CN2C(=O)c3ccccc3C2=O)nc2ccccc2c1=O` was run?
**A.** -9.6%

**Q.** For `Clc1ccccc1CNCCc1c[nH]c2ccccc12`, which displacement is on record?
**A.** 2%

**Q.** Which displacement does the source give for `COc1ccc(N2C(=O)NC(=O)/C(=C/c3cc4c(cc3Cl)OCO4)C2=O)cc1` here?
**A.** 81.5%

**Q.** `Cc1nc2cc([N+](=O)[O-])ccc2c(=O)n1-c1ccc(Cl)cc1` was tested. Which displacement did it give?
**A.** 71.3%

**Q.** With `CCNc1cc2oc(=O)cc(C(F)(F)F)c2cc1C` as the compound, how does the displacement read?
**A.** 105%

**Q.** With `Cc1cccc(N2C(=O)NC(=O)/C(=C/c3ccc(-c4ccc([N+](=O)[O-])cc4C)o3)C2=O)c1` as the compound, how does the displacement read?
**A.** 76.7%

**Q.** Which displacement does the source give for `COc1ccccc1OCCn1cc(C=C2C(=O)NC(=O)NC2=O)c2ccccc21` here?
**A.** 38.7%

**Q.** With `Cn1cc(/C=C2\C(=O)NC(=O)N(Cc3ccccc3)C2=O)c2ccccc21` as the compound, how does the displacement read?
**A.** 99.3%

**Q.** Which displacement does the source give for `CC(C(=O)c1ccc(Cl)cc1Cl)n1cncn1` (centres undefined) here?
**A.** -2.3%

**Q.** For `O=C1NC(=O)C(=Cc2ccccc2)C(=O)N1`, which displacement is on record?
**A.** -4.2%

**Q.** For `COc1ccccc1CN1CCN(Cc2ccccc2F)CC1`, which displacement is on record?
**A.** -5.2%
